Among all 2,000 compounds or so, about 20 (1%) were called active. The sample holds actives, similar compounds and a random draw of the others, so the mix is not that of the screen. No rule for the calls is given here. Residues, ends and D or L forms follow the SMILES beside them. *: point of attachment. Boc = CC(C)(C)OC(=O)*; OBn = c1ccc(CO*)cc1
These compounds were tested against Cystic fibrosis transmembrane conductance regulator (Homo sapiens) (UniProt P13569) (assay: correctors of F508del-CFTR surface localization, primary screen, imaging, HeLa, high-content microscopy, immunofluorescence (AID 1224864;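 also: HeLa cells stably expressing F508del-CFTR stained with 3G11 antibody against NBD1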;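 as to plasma membrane CFTR intensity: mean immunofluorescence in a thin cell-margin band taken as plasma membrane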)). Details: PM immunofluorescence imaging, 24 h, at 10 µM, stronger effect = higher value, relative to vehicle wells set at 100; total CFTR intensity: measured here: total cellular F508del-CFTR signal.
Cystic fibrosis transmembrane conductance regulator (Homo sapiens), sequence (P13569 whole entry, looked up, stated change not applied): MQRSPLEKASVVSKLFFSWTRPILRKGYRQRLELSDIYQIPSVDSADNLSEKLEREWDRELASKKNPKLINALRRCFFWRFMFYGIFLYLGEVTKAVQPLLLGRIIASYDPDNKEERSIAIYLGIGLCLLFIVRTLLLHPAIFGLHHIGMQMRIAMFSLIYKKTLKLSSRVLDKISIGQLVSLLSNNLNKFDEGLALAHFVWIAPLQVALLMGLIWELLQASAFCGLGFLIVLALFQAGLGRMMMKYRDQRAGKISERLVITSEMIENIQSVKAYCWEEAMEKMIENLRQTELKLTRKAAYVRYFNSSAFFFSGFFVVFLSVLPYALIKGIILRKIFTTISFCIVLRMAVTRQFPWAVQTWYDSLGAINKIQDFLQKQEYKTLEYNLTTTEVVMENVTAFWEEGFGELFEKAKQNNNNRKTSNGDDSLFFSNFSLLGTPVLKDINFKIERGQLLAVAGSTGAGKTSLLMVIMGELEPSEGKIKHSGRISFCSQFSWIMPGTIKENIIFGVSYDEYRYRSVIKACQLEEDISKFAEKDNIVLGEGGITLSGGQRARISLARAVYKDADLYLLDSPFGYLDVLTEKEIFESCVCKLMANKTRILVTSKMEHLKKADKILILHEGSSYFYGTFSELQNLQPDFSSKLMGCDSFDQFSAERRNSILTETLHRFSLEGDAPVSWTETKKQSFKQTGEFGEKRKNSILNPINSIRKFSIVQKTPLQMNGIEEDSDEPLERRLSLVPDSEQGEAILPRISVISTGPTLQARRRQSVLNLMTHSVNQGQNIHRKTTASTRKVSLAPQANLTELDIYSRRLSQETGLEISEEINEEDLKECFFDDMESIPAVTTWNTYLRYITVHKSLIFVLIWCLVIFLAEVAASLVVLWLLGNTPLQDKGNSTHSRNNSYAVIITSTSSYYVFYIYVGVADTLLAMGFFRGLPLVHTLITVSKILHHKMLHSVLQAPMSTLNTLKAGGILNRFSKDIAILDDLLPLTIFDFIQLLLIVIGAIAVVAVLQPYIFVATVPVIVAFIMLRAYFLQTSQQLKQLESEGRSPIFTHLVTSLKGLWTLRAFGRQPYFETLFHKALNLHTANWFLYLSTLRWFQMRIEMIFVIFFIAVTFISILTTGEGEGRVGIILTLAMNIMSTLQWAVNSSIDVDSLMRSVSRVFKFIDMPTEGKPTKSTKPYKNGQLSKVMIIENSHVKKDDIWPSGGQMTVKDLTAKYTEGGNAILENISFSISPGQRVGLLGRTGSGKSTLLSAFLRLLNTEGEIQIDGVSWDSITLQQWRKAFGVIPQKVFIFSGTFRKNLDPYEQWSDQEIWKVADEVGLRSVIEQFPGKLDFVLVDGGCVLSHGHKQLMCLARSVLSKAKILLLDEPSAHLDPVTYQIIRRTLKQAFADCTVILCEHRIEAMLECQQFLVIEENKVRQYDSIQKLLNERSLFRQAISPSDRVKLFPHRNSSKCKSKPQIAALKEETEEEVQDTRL

Question: What does the source list for Fc1ccc(NC(=S)Nc2ccccc2Cl)cc1?
Answer: plasma membrane CFTR intensity: 92% (inactive); total CFTR intensity: 93%

Question: Which plasma membrane CFTR intensity does the source give for CN(C)CCOCCOc1ccc(Cl)cc1Br here?
Answer: 81% (inactive)

Question: And the total CFTR intensity?
Answer: 81%

Question: What does the source list for CCOC(=O)/C=C1\NC(C)(C)Cc2cc(OC)c(OC)cc21?
Answer: plasma membrane CFTR intensity: 86% (inactive); total CFTR intensity: 89%

Question: Which plasma membrane CFTR intensity does the source give for O=C(O)CCCN1C(=O)NC2NC(=O)NC21 (stereo not given) here?
Answer: 91% (inactive)

Question: And the total CFTR intensity?
Answer: 95%

Question: How did the plasma membrane CFTR intensity turn out when CCN(CC)CCNc1ccc(CO)c2sc3ccccc3c(=O)c12 was run?
Answer: 207% (active)

Question: What about the total CFTR intensity of the same compound?
Answer: 238%

Question: Which results are given for Cc1ccc(N2CCN(C(=S)c3ccc(-c4cccc([N+](=O)[O-])c4)o3)CC2)cc1?
Answer: plasma membrane CFTR intensity: 81% (inactive); total CFTR intensity: 80%

Question: With CC(=O)NC(Cc1ccccc1)C(=O)OCC(=O)c1ccccc1 (stereo not given) as the compound, how does the plasma membrane CFTR intensity read?
Answer: 77% (inactive)

Question: What about the total CFTR intensity of the same compound?
Answer: 78%

Question: For O=C(Oc1ccc2c3c(c(=O)oc2c1)CCCC3)c1ccco1, which plasma membrane CFTR intensity is on record?
Answer: 89% (inactive)

Question: And the total CFTR intensity?
Answer: 85%

Question: Which results are given for Fc1ccc(C(c2ccc(F)cc2)N2CCN(C/C=C/c3ccccc3)CC2)cc1?
Answer: plasma membrane CFTR intensity: 99% (inactive); total CFTR intensity: 120%

Question: CNC[C@H](O)c1ccc(O)c(O)c1 was tested. Which plasma membrane CFTR intensity did it give?
Answer: 101% (active)

Question: What about the total CFTR intensity of the same compound?
Answer: 120%

Question: How did the plasma membrane CFTR intensity turn out when O=C1C(=O)c2ccccc2C(O)=C1c1ccccc1F was run?
Answer: 70% (inactive)

Question: What about the total CFTR intensity of the same compound?
Answer: 75%

Question: How did the plasma membrane CFTR intensity turn out when Cc1cc(OCC(=O)C(C)(C)C)c2c(C)c(C)c(=O)oc2c1 was run?
Answer: 86% (inactive)

Question: And the total CFTR intensity?
Answer: 86%

Question: What does the source list for COC(=O)C1[C@H]2C(=O)N(Cc3cccs3)C[C@]23C=C[C@H]1O3 (stereo not given in full)?
Answer: plasma membrane CFTR intensity: 92% (inactive); total CFTR intensity: 95%

Question: CCOC(=O)C1C(=O)CC(C)(O)C(C(=O)OCC)C1/C=C/c1ccccc1 (stereo not given) was tested. Which plasma membrane CFTR intensity did it give?
Answer: 95% (inactive)

Question: And the total CFTR intensity?
Answer: 102%

Question: Which plasma membrane CFTR intensity does the source give for COc1ccc(CCNC(=S)NC(=O)/C=C/c2ccc(C)cc2)cc1OC here?
Answer: 82% (inactive)

Question: And the total CFTR intensity?
Answer: 81%

Question: CC(=O)Nc1cc(O)cc(O)c1 was tested. Which plasma membrane CFTR intensity did it give?
Answer: 83% (inactive)

Question: What about the total CFTR intensity of the same compound?
Answer: 93%

Question: How did the plasma membrane CFTR intensity turn out when CC(C)Cc1nc(NCCN2CCOCC2)c(C#N)c2c1COC(C)(C)C2 was run?
Answer: 96% (inactive)

Question: What about the total CFTR intensity of the same compound?
Answer: 92%

Question: Which results are given for CC12CCCCN1CCCc1c2[nH]c2ccccc12 (stereo not given)?
Answer: plasma membrane CFTR intensity: 104% (inactive); total CFTR intensity: 100%

Question: With COc1ccc(C(=O)CC2OC(=O)c3c2ccc(OC)c3OC)cc1 (stereo not given) as the compound, how does the plasma membrane CFTR intensity read?
Answer: 118% (inactive)

Question: What about the total CFTR intensity of the same compound?
Answer: 115%

Question: Which plasma membrane CFTR intensity does the source give for COc1cc2ccc(=O)oc2c(O)c1OCC=C(C)C here?
Answer: 86% (inactive)

Question: What about the total CFTR intensity of the same compound?
Answer: 92%

Question: With N/C(=N/OS(=O)(=O)c1ccc([N+](=O)[O-])cc1)c1ccncc1 as the compound, how does the plasma membrane CFTR intensity read?
Answer: 87% (inactive)

Question: What about the total CFTR intensity of the same compound?
Answer: 85%

Question: With C=C(C)COc1ccc(-c2nc(N)ncc2-c2ccc(OC)cc2)c(O)c1 as the compound, how does the plasma membrane CFTR intensity read?
Answer: 82% (inactive)

Question: And the total CFTR intensity?
Answer: 81%

Question: With COc1ccc(S(=O)(=O)NC(Cc2cnc[nH]2)C(=O)O)cc1 (stereo not given) as the compound, how does the plasma membrane CFTR intensity read?
Answer: 75% (inactive)

Question: And the total CFTR intensity?
Answer: 82%

Question: What does the source list for CCOC(=O)C(=O)Nc1ccc(Oc2ccccc2)cc1?
Answer: plasma membrane CFTR intensity: 85% (inactive); total CFTR intensity: 84%

Question: For CC(=O)Nc1nc(CCC(C)C)cc2c1c(=O)oc1ccccc12, which plasma membrane CFTR intensity is on record?
Answer: 77% (inactive)

Question: And the total CFTR intensity?
Answer: 80%

Question: What does the source list for CCOc1ccc(NC(=O)N[C@@H](CCSC)C(=O)OC)cc1?
Answer: plasma membrane CFTR intensity: 88% (inactive); total CFTR intensity: 88%

Question: Which results are given for N#C/C(=C\c1ccc(O)c(O)c1)C(=O)NCCCc1ccccc1?
Answer: plasma membrane CFTR intensity: 78% (inactive); total CFTR intensity: 83%

Question: What does the source list for CC1=CC(C)(C)N2C(=O)C3(NCCc4c3[nH]c3ccccc43)c3cc(C)cc1c32 (stereo not given)?
Answer: plasma membrane CFTR intensity: 108% (active); total CFTR intensity: 129%

Question: How did the plasma membrane CFTR intensity turn out when Cc1ccc([N+](=O)[O-])cc1NC1OC(CO)C(O)C1O (stereo not given) was run?
Answer: 85% (inactive)

Question: And the total CFTR intensity?
Answer: 85%

Question: For Cc1ccc2occ(C(=O)c3ccco3)c(=O)c2c1, which plasma membrane CFTR intensity is on record?
Answer: 86% (inactive)

Question: What about the total CFTR intensity of the same compound?
Answer: 90%

Question: Which plasma membrane CFTR intensity does the source give for CC(C)CC(NC(=O)C(NC(=O)OC(C)(C)C)C(C)C)C(=O)NC(CCC(=O)OCc1ccccc1)C(N)=O (stereo not drawn) (Boc-Val-Leu-Glu(OBn)-NH2; configuration not given here) here?
Answer: 82% (inactive)

Question: What about the total CFTR intensity of the same compound?
Answer: 80%

Question: Which results are given for CCN(CC)CCCNC(=O)C1c2ccccc2Oc2ccccc21?
Answer: plasma membrane CFTR intensity: 84% (inactive); total CFTR intensity: 85%

Question: Which results are given for CSCCC(NC(C)=O)C(=O)Oc1ccc2c3c(c(=O)oc2c1)CCCC3 (stereo not given)?
Answer: plasma membrane CFTR intensity: 80% (inactive); total CFTR intensity: 80%

Question: With CNC[C@H](O)c1cccc(O)c1 as the compound, how does the plasma membrane CFTR intensity read?
Answer: 92% (inactive)

Question: What about the total CFTR intensity of the same compound?
Answer: 96%

Question: How did the plasma membrane CFTR intensity turn out when Cc1csc(N)n1 was run?
Answer: 86% (inactive)

Question: What about the total CFTR intensity of the same compound?
Answer: 87%

Question: With O=C(NCCO)c1ccc(Cl)c(Cl)c1 as the compound, how does the plasma membrane CFTR intensity read?
Answer: 90% (inactive)

Question: And the total CFTR intensity?
Answer: 90%

Question: What does the source list for COc1ccc(CC(=O)c2c(O)cc(O)cc2O)cc1OC?
Answer: plasma membrane CFTR intensity: 83% (inactive); total CFTR intensity: 82%

Question: For O=C(NC(Nc1ccccn1)C(Cl)(Cl)Cl)c1ccccc1 (stereo not given), which plasma membrane CFTR intensity is on record?
Answer: 84% (inactive)

Question: What about the total CFTR intensity of the same compound?
Answer: 85%

Question: With Cc1cccc(CN2CCN(C(c3ccccc3)c3ccc(Cl)cc3)CC2)c1 (stereo not given) as the compound, how does the plasma membrane CFTR intensity read?
Answer: 92% (inactive)

Question: And the total CFTR intensity?
Answer: 107%

Question: What does the source list for CC(NC(=O)c1cccnc1)C(=O)O (stereo not given)?
Answer: plasma membrane CFTR intensity: 75% (inactive); total CFTR intensity: 73%

Question: Which results are given for O=c1nc2n(c3c1oc1ccccc13)Cc1ccccc1-2?
Answer: plasma membrane CFTR intensity: 131% (inactive); total CFTR intensity: 133%

Question: Which plasma membrane CFTR intensity does the source give for O=C(O)[C@H](Cc1ccccc1)NC(=O)N1CCC(Cc2ccccc2)CC1 here?
Answer: 89% (inactive)

Question: And the total CFTR intensity?
Answer: 83%

Question: Which plasma membrane CFTR intensity does the source give for CCNC(=O)c1sc2cc(C)ccc2c1Cl here?
Answer: 92% (inactive)

Question: What about the total CFTR intensity of the same compound?
Answer: 95%

Question: What does the source list for Cc1ccc(/C=N/NC(=O)C2(C)CC2(Br)Br)cc1 (stereo not given)?
Answer: plasma membrane CFTR intensity: 82% (inactive); total CFTR intensity: 80%

Question: Which plasma membrane CFTR intensity does the source give for S=C(c1ccc2c(c1)OCO2)N1CCCCC1 here?
Answer: 83% (inactive)

Question: And the total CFTR intensity?
Answer: 85%
